These results are taken from PubChem BioAssay (EPA / NIEHS).

Broadly, the AC50 is the concentration at which the activity in the assay is half-maximal.

The source made the active and inactive calls. How the source made its calls: active means hit-call score of the fitted dose curve at least 0.9, where 1 is the maximum; inactive means score below 0.9.

A short description of one experiment: ATG_GATA_CIS: Attagene CIS-FACTORIAL HepG2 Assay for human GATA Binding Protein (AID 2282944). As to conditions: HepG2 GATA cis-element reporter, Attagene multiplex mRNA; actives raise or lower the signal. The method in brief: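 HepG2 cells transiently transfected with multiplexed cis-element reporter units reflecting endogenous transcription factor activity; reporter mRNA measured after 24 h dosing by RT-PCR, 6-FAM labeling, HpaI digestion and capillary electrophoresis. Bidirectional fitting versus DMSO baseline.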
Take `CCCCCCCCCCBr`: the result was inactive.
Still for that read-out and setting: next, `N#CCCC(Br)(C#N)CBr` (stereo not drawn): “inactive”.
Consider `O=C(NC(=O)c1c(F)cccc1F)Nc1cc(Cl)c(Oc2ncc(C(F)(F)F)cc2Cl)c(Cl)c1`, for which the result was inactive.
On the same count and under the same terms, the entry for `C=C(C)[C@@H]1CC=C(C=O)CC1` is “inactive”.
Still for that read-out and setting: the entry for `Cc1cc(SCc2sc(-c3ccc(C(F)(F)F)c(F)c3)nc2C)ccc1OCC(=O)O` is “inactive”.
The same measure, in the same setting: the entry for `ClCc1ccccc1CCl` is “inactive”; for `N#Cc1ccc(Cl)cc1` it is “inactive”.
On to `C[N+](C)(C)Cc1ccccc1`, for which the outcome was inactive.
Turning to `O=C1C=CC(=O)c2ccccc21`, the compound was called inactive.
As to `CC(O)(CS(=O)(=O)c1ccc(F)cc1)C(=O)Nc1ccc(C#N)c(C(F)(F)F)c1` (stereo not drawn), the compound was called inactive.
The same measure, in the same setting: the entry for `CCOC(=O)CC(=O)CCl` is “inactive”.
The same measure, in the same setting: the entry for `O=C(NC(=O)c1c(F)cccc1F)Nc1cc(Cl)c(OC(F)(F)C(F)C(F)(F)F)cc1Cl` (stereo not drawn) is “inactive”; for `C=CC(=O)NC(C)(C)CC(C)=O` it is “inactive”.
With `CC(C)CP(=S)(S)CC(C)C`, the compound was called inactive.
On to `Cc1cc(C(F)(C(F)(F)F)C(F)(F)F)ccc1NC(=O)c1cccc(I)c1C(=O)NC(C)(C)CS(C)(=O)=O`, for which the outcome was inactive.
Same read-out and setting: next, `O=S1OC[C@@H]2[C@H](CO1)[C@]1(Cl)C(Cl)=C(Cl)[C@@]2(Cl)C1(Cl)Cl` (stereo partly drawn): “inactive”.
The same measure, in the same setting: the entry for `CC1(C)[C@H](/C=C2\CCSC2=O)[C@@H]1C(=O)OCc1coc(Cc2ccccc2)c1` is “inactive”; for `CNC(=O)CSP(=O)(OC)OC` it is “inactive”; for `c1csc(-c2ccc(-c3cccs3)s2)c1` it is “inactive”.
For the compound `C1CCC(C2CCCCC2)CC1`, the result was inactive.
As for `NC(=O)c1ccc(N)nc1`, the outcome was inactive.
For `CC(F)(F)CC(F)(F)F`, the call was inactive.
For `C=CC(=O)[O][Sn]([CH2]CCC)([CH2]CCC)[CH2]CCC`, the AC50 was 0.536 µM (active).
On to `O=S(=O)(C(Cl)(Cl)Cl)C(Cl)(Cl)Cl`, for which the result was inactive.
Still for that read-out and setting: next, `COC(=O)c1cc(Oc2ccc(Cl)cc2Cl)ccc1[N+](=O)[O-]`: “inactive”; `CC(C)(c1ccc(O)c(-c2ccccc2)c1)c1ccc(O)c(-c2ccccc2)c1`: “inactive”.
Same read-out and setting: next, `Clc1cc(C(Cl)(Cl)Cl)cnc1Cl`: “inactive”.
Still for that read-out and setting: next, `CCOC(=O)OC1=C(c2cc(C)ccc2C)C(=O)NC12CCC(OC)CC2` (stereo not drawn): “inactive”; `CCCSP(=S)(OCC)Oc1ccc(SC)cc1` (stereo not drawn): “inactive”.
Consider `CN(C1CCCCC1)C1CCCCC1`, for which the outcome was inactive.
The same measure, in the same setting: the entry for `ClCCN1CCOCC1` is “inactive”; for `FC(F)OCC(F)(F)C(F)(F)F` it is “inactive”; for `N#Cc1ccccc1N` it is “inactive”.
The same measure, in the same setting: next, `[F][Sn]([c]1ccccc1)([c]1ccccc1)[c]1ccccc1`: “inactive”.
The same measure, in the same setting: next, `C[As+](C)(C)CC(=O)[O-]`: “inactive”.
For `O=C(Nc1ccc(Br)cc1)c1cc(Br)cc(Br)c1O`, the compound was called inactive.
Same read-out and setting: the entry for `O=[N+]([O-])c1ccc(Cl)c([N+](=O)[O-])c1` is “inactive”.
For the compound `CC(=Cc1ccccc1)[N+](=O)[O-]`, the AC50 is 16.8 µM (active).
In the case of `CCOc1ccc(N)cc1`, the compound was classed as inactive.

The next experiment in a line: ATG_GLI_CIS: Attagene CIS-FACTORIAL HepG2 Assay for human Zinc Finger Protein GLI1 (AID 2282945). The settings on record: HepG2, Attagene cis-factorial reporter mRNA, GLI element; actives raise or lower the signal. The method in brief: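 Transiently transfected HepG2 cells report endogenous transcription factor activity via cis-element-driven reporter units. After 24 h compound exposure, reporter mRNA was measured by RT-PCR with capillary electrophoresis; bidirectional fitting against DMSO baseline.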
Turning to `CCCCCCCCCCBr`, the outcome was inactive.
For `N#CCCC(Br)(C#N)CBr` (stereo not drawn), the AC50 was 53.6 µM (active).
Take `O=C(NC(=O)c1c(F)cccc1F)Nc1cc(Cl)c(Oc2ncc(C(F)(F)F)cc2Cl)c(Cl)c1`: the call was inactive.
Still for that read-out and setting: next, `C=C(C)[C@@H]1CC=C(C=O)CC1`: “inactive”; `Cc1cc(SCc2sc(-c3ccc(C(F)(F)F)c(F)c3)nc2C)ccc1OCC(=O)O`: “inactive”.
Take `ClCc1ccccc1CCl`: the AC50 was 33.4 µM (active).
Take `N#Cc1ccc(Cl)cc1`: the result was inactive.
Consider `C[N+](C)(C)Cc1ccccc1`, for which the outcome was inactive.
The same measure, in the same setting: next, `O=C1C=CC(=O)c2ccccc21`: “inactive”; `CC(O)(CS(=O)(=O)c1ccc(F)cc1)C(=O)Nc1ccc(C#N)c(C(F)(F)F)c1` (stereo not drawn): “inactive”.
As to `CCOC(=O)CC(=O)CCl`, the concentration at half-maximal activity (AC50) is 26.1 µM (active).
Turning to `O=C(NC(=O)c1c(F)cccc1F)Nc1cc(Cl)c(OC(F)(F)C(F)C(F)(F)F)cc1Cl` (stereo not drawn), the compound was classed as inactive.
`C=CC(=O)NC(C)(C)CC(C)=O`: the compound was called inactive.
Same read-out and setting: the entry for `CC(C)CP(=S)(S)CC(C)C` is “inactive”; for `Cc1cc(C(F)(C(F)(F)F)C(F)(F)F)ccc1NC(=O)c1cccc(I)c1C(=O)NC(C)(C)CS(C)(=O)=O` it is “inactive”; for `O=S1OC[C@@H]2[C@H](CO1)[C@]1(Cl)C(Cl)=C(Cl)[C@@]2(Cl)C1(Cl)Cl` (stereo partly drawn) it is “inactive”.
On the same count and under the same terms, the entry for `CC1(C)[C@H](/C=C2\CCSC2=O)[C@@H]1C(=O)OCc1coc(Cc2ccccc2)c1` is “inactive”; for `CNC(=O)CSP(=O)(OC)OC` it is “inactive”; for `c1csc(-c2ccc(-c3cccs3)s2)c1` it is “inactive”.
The same measure, in the same setting: next, `C1CCC(C2CCCCC2)CC1`: “inactive”; `NC(=O)c1ccc(N)nc1`: “inactive”; `CC(F)(F)CC(F)(F)F`: “inactive”.
As to `C=CC(=O)[O][Sn]([CH2]CCC)([CH2]CCC)[CH2]CCC`, the AC50 was 0.602 µM (active).
Same read-out and setting: the figure for `O=S(=O)(C(Cl)(Cl)Cl)C(Cl)(Cl)Cl` is 19.3 µM (active).
In the case of `COC(=O)c1cc(Oc2ccc(Cl)cc2Cl)ccc1[N+](=O)[O-]`, the call was inactive.
On the same count and under the same terms, next, `CC(C)(c1ccc(O)c(-c2ccccc2)c1)c1ccc(O)c(-c2ccccc2)c1`: “inactive”; `Clc1cc(C(Cl)(Cl)Cl)cnc1Cl`: “inactive”; `CCOC(=O)OC1=C(c2cc(C)ccc2C)C(=O)NC12CCC(OC)CC2` (stereo not drawn): “inactive”.
Same read-out and setting: the entry for `CCCSP(=S)(OCC)Oc1ccc(SC)cc1` (stereo not drawn) is “inactive”.
With `CN(C1CCCCC1)C1CCCCC1`, the result was inactive.
Still for that read-out and setting: next, `ClCCN1CCOCC1`: “inactive”.
Same read-out and setting: the entry for `FC(F)OCC(F)(F)C(F)(F)F` is “inactive”; for `N#Cc1ccccc1N` it is “inactive”.
For the compound `[F][Sn]([c]1ccccc1)([c]1ccccc1)[c]1ccccc1`, the AC50 is 2.18 µM (active).
For the compound `C[As+](C)(C)CC(=O)[O-]`, the call was inactive.
For the compound `O=C(Nc1ccc(Br)cc1)c1cc(Br)cc(Br)c1O`, the AC50 is 168 µM (active).
For the compound `O=[N+]([O-])c1ccc(Cl)c([N+](=O)[O-])c1`, the outcome was inactive.
`CC(=Cc1ccccc1)[N+](=O)[O-]`: the AC50 was 20.1 µM (active).
For `CCOc1ccc(N)cc1`, the outcome was inactive.
